Screens (PubChem)
An excerpt weighted towards active compounds, which were near 3.6% of everything screened.
EBV LMP1 NFkB: reduces LMP1-driven NF-kappaB luciferase signal. LMP1-induced NF-kappaB luciferase reporter cells, luminescence. inhibition, % at 12.5 µM. 0.69% of 350,000 active. AID 504558; in the data active = inhibition above about 41%; inconclusive = no clear call, values can overlap the other calls;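 note: 0% = neutral control wells and 100% = reference inhibitor control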
HSF1 activator: increases HSF-1 driven luciferase reporter signal | NIH3T3-HGL HSF-1 luciferase reporter, MG132, 8 h; 100% = twice DMSO control signal | activation, % at 9 µM | 1.7% of 300,000 active | AID 504408;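 active = mean replicate activation of at least 50% with a set share of replicates each reaching 50%; inconclusive = only one of those two conditions met; inactive = mean below 50% and too few replicates reaching it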;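 note: 0% = median of the neutral control wells and 100% = twice that signal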
HSF1 inhib: HSF1 inhibition; NIH3T3-HGL HSE-luciferase, MG132-induced, luminescence 8 h; stronger effect = lower value; AID 2098; 0.77% of 300,000 active; activity change, negative = inhibition, % at 7.5 µM (by protocol);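 active = more than half of replicate wells show activity change below -50%, luminescence cut by over half; inconclusive = some wells, but at most half, below -50%; inactive = no replicate well below -50%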;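 note: luciferase reports HSF-1 transcriptional activity via heat shock element; 0% = median of DMSO wells and -100% = zero luminescence signal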
LGR2 inh: Drosophila LGR2 receptor signaling inhibition; HEK293 LGR2, CRE-luciferase, bursicon-stimulated, 4 h; inhibition, % at 9.99 µM; 0.35% of 380,000 active; AID 720647;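 active = drop in luminescence signal, shown as inhibition above about 50% in the replicate tests, limit read from the data, passing the limit was not always enough; inconclusive = probably only some replicates passing the limit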;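 note: agonist challenge used bursicon conditioned medium at about half maximal strength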
TWEAK Fn14 block: TWEAK-Fn14 signaling inhibition; AID 1159606; 2% of 360,000 active; inhibition, % at 10 µM; TWEAK-stimulated Fn14 reporter cells, luciferase luminescence, 8 h; in the data active = inhibition above about 50%
TROY signal inh: inhibitors of TROY-dependent NF-kB signaling; Q293 LMP1-TROYcd NF-kB luciferase reporter, 4 h; inhibition, % at 10 µM; 0.98% of 360,000 active; AID 1347056;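 active = compounds whose plate-normalised and pattern-corrected inhibition of the luciferase reporter signal at the single screening dose is 50% or more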
* hit, by the source's call; ? = inconclusive; / = not tested or not shown.

SMILES | EBV LMP1 NFkB | HSF1 activator | HSF1 inhib | LGR2 inh | TWEAK Fn14 block | TROY signal inh
CCOC(=O)c1cnc2c(-c3ccccc3)cnn2c1N | -34.4 | 52.7* | 30.5 | / | 48.8 | -45.6
CC(C)c1cc(NC(=O)c2ccccc2)cc(C(C)C)c1O | 58.9* | -15.5 | -10.3 | 18.4 | -11.5 | -4.3
C[C@H](CO)N1C[C@H](C)[C@@H](CN(C)S(=O)(=O)c2cn(C)cn2)Oc2ncc(C#CCN(C)C)cc2C1=O | / | / | / | -5.1 | / | /
Cc1ccc(C)c(OCCn2cc(C(=O)O)c3ccccc32)c1 | -3.3 | 4.7 | -1.2 | -13.0 | 16.2 | 6.7
Brc1csc(/C=N/Nc2nc3ccccc3s2)c1 | -66.8 | 39.9 | 20.8 | -66.5 | 30.2 | -11.2
N#C/C(=N\Nc1ccc(Cl)cc1)C(N)=S | 29.7 | 16.0 | -6.5 | 49.5 | 59.7* | 64.1*
Cc1ccc(NN=C2c3ccccc3-c3ccccc32)cc1 | -34.2 | -46.7 | -35.6 | -44.1 | 39.6 | 51.6*
CO[C@@H]1CC[C@H]2CCOc3ccc(C#N)cc3C(=O)N(C)C[C@@H](OC)[C@@H](C)C(=O)N(C)C[C@H]1O2 | / | / | / | -11.1 | / | /
Cc1ccc(/C=C2\SC(N)=NC2=O)s1 | -4.8 | 7.7 | 8.4 | 2.7 | 1.7 | -40.2
COc1nnc(-c2ccc(C(=O)N3C[C@@H]4C[C@H](C3)c3cccc(=O)n3C4)cc2)c2ccccc12 | -0.2 | -69.3 | -58.3* | / | 0.5 | 8.0
CCCS(=O)(=O)N1CCc2cc(OC)c(OC)cc2C1 | 1.9 | -67.9 | -55.1* | / | -23.0 | -36.6
CO[C@H]1CN(C)C(=O)c2ccc(NC(=O)c3cc(C)on3)cc2OC[C@H](C)N(CC2CC2)C[C@H]1C | / | / | / | -6.0 | / | /
C/C=C/c1ccc([C@H]2[C@H](CO)N(C(C)=O)[C@H]2CN(C)S(C)(=O)=O)cc1 | / | / | / | 3.7 | / | /
Cc1ccc(Cl)cc1NC(=O)c1cc2ccccc2cc1O | 36.9 | -9.0 | 5.2 | 4.6 | 46.6 | 52.3*
C[C@H]1CCCCO[C@H](CN(C)C(=O)c2ccccc2)[C@@H](C)CN([C@@H](C)CO)C(=O)c2cc(NC(=O)CCCN(C)C)ccc2O1 | / | / | / | -11.0 | / | /
Cc1ccc(CNc2nc3ccccc3n2C)cc1 | 4.8 | 46.4 | 11.0 | 22.8 | 39.0 | -4.7
CC1=C(C(=O)Nc2ccccc2)C(c2ccncc2)C(C#N)=C(SCC(=O)NC2CC2)N1 (stereo unspecified) | -10.8 | -1.8 | -5.0 | / | 94.4* | /
Cn1cc([N+](=O)[O-])c(C(=O)Nc2nc(-c3ccc(Cl)cc3)cs2)n1 | -5.3 | 140.5* | 102.0 | / | 11.8 | 6.9
CCCNC(=O)Nc1ccc2c(c1)C(=O)N(C)C[C@@H](OC)[C@@H](C)CN(S(C)(=O)=O)[C@H](C)CO2 | / | / | / | -6.0 | / | /
O=C(c1cc(COc2c(F)cccc2F)on1)N1C[C@H]2CC[C@H]1C2 | -32.6 | 55.5* | 29.0 | -62.4 | -18.2 | -86.2
CC(=O)OCC1OC(n2cc(F)c(=O)[nH]c2=O)C(OC(C)=O)C1OC(C)=O (stereo unspecified) | 3.3 | 0.3 | 0.1 | 2.7 | 15.1 | 0.6
O=C(CN(Cc1ccccc1)C(=O)CCl)c1cccc(Br)c1 | -4.3 | / | / | 24.6 | 66.2* | 5.4
O=S(=O)(NCC[C@@H]1CC[C@H](NS(=O)(=O)c2cccc(Cl)c2)[C@H](CO)O1)c1cccc(F)c1 | / | / | / | 0.0 | / | /
O=[N+]([O-])c1cc(Cl)ccc1-c1nc(-c2ccccc2)no1 | -35.9 | 95.0* | 39.1 | -51.5 | 3.6 | -69.0
O=C(NCCCc1ccccc1)c1cccc(Br)c1 | -11.9 | 14.9 | 4.6 | -51.9 | -25.5 | -43.1
SMILES | EBV LMP1 NFkB | HSF1 activator | HSF1 inhib | LGR2 inh | TWEAK Fn14 block | TROY signal inh
CCOC(=O)C(C(=O)OCC)C(Nc1ccc(Br)cc1)c1ccccc1 (stereo unspecified) | -16.9 | 300.8* | 226.7 | / | 54.1* | 4.9
COc1ccc(C2c3sc(=O)[nH]c3SC3C(=O)N(c4ccccc4)C(=O)C32)cc1 (stereo unspecified) | 11.7 | 7.8 | 11.8 | 6.3 | -18.8 | -32.5
O=C(CCN1C(=O)c2ccccc2C1=O)Nc1ccc2c(c1)OCCO2 | -2.3 | 0.6 | 2.4 | -11.8 | 14.8 | 0.2
CCCNC(=O)[C@H]1[C@H](CO)[C@H]2Cn3c(ccc(-c4ccncc4)c3=O)[C@@H]1N2C(=O)CC1CC1 | / | / | / | 9.1 | / | /
O=C1c2cccc3cc([N+](=O)[O-])cc(c23)C(=O)N1CCN1CCCC1 | 74.2* | 61.2* | 31.8 | 31.8 | -42.8 | -26.8
COc1ccc(-c2n[nH]c(C)c2-c2ccc(Cl)cc2)c(O)c1OC | 32.7 | -5.3 | 0.3 | / | 55.3* | 42.4
CN1CCN(C(=O)c2ccccc2N(Cc2ccccc2)S(C)(=O)=O)CC1 | 0.9 | -15.2 | 0.6 | / | 72.0* | 7.1
